About 83,000 compounds went through this panel and 20% of them were active in at least one assay; those are over-represented in the sample as a whole.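 How to read the values: 0–100, growth inhibition (40 = 60% inhibited); 0, no net growth; -100 to 0, cell death (-40 = 40% of starting cells died; -100 = all dead).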 Activity calls are given as the source filed them. How the source made its calls: active means growth percent below 10; inactive means the rest.
What was measured:
Experiment in all cases: NCI-60 one-dose screen, 48 h (100 = growth as untreated, 0 = no growth, -100 = all killed)
Conditions in all cases: 10 µM unless noted
T-47D breast = system: T-47D breast
BT-549 breast = system: BT-549 breast
MDA-MB-435 melanoma = system: MDA-MB-435 melanoma
SW-620 colon = system: SW-620 colon
MCF7 breast = system: MCF7 breast
HCT-116 colon = system: HCT-116 colon
HCC-2998 colon = system: HCC-2998 colon
KM12 colon = system: KM12 colon

Measured: growth

CCOC(=O)CNC(=O)C1(NC(=O)CNC(=O)OCc2ccccc2)CCCC1
inactive: T-47D breast 107% | BT-549 breast 98% | MDA-MB-435 melanoma 95.6% | SW-620 colon 110% | MCF7 breast 96.6% | HCT-116 colon 101% | HCC-2998 colon 105% | KM12 colon 108%

COc1ccc(-c2cc(-c3nnc(SCC(=O)Nc4ccc(C(C)=O)cc4)n3-c3ccccc3)c3ccccc3n2)cc1OC
inactive: T-47D breast 84% | BT-549 breast 86.1% | MDA-MB-435 melanoma 105% | SW-620 colon 104% | MCF7 breast 95.2% | HCT-116 colon 83.4% | HCC-2998 colon 99.6% | KM12 colon 95.9%

NC(=O)c1cc(Br)cc(Br)c1NS(=O)(=O)c1ccccc1
inactive: T-47D breast 99.2% | BT-549 breast 103% | MDA-MB-435 melanoma 111% | SW-620 colon 101% | MCF7 breast 99% | HCT-116 colon 100% | HCC-2998 colon 106% | KM12 colon 106%

Cc1cc2c(cc1C)[n+](Cc1ccc3ccccc3n1)cn2Cc1ccc2ccccc2n1
active: T-47D breast -1.32% | BT-549 breast -45.9% | MDA-MB-435 melanoma -24.5% | SW-620 colon 9.34% | MCF7 breast 7.12% | HCT-116 colon -0.984% | HCC-2998 colon 3.84% | KM12 colon -7.23%

Cc1sc2nc(N3CCCCC3)[nH]c(=O)c2c1C
inactive: T-47D breast 84.2% | BT-549 breast 99.1% | MDA-MB-435 melanoma 103% | SW-620 colon 96.2% | MCF7 breast 96.1% | HCT-116 colon 93.2% | HCC-2998 colon 98% | KM12 colon 102%

COc1ccccc1NC(=O)c1sc2nc3c(cc2c1N)C(=O)CCC3
active: MDA-MB-435 melanoma -31.9%
inactive: T-47D breast 87.3% | BT-549 breast 63.1% | SW-620 colon 60.2% | MCF7 breast 59% | HCT-116 colon 75.5% | HCC-2998 colon 75.5% | KM12 colon 53.4%

Nc1nc(NC2CC2)c2ncn(C3C=CC(CO)C3)c2n1 (configuration not stated)
inactive: T-47D breast 110% | BT-549 breast 115% | MDA-MB-435 melanoma 105% | SW-620 colon 106% | MCF7 breast 107% | HCT-116 colon 109% | HCC-2998 colon 103% | KM12 colon 99.7%

N#Cc1ccc(-c2csc(Nc3ccc4nc5n(c(=O)c4c3)CCC5)n2)cc1
inactive: T-47D breast 102% | BT-549 breast 98.4% | MDA-MB-435 melanoma 103% | SW-620 colon 103% | MCF7 breast 92% | HCT-116 colon 96.2% | HCC-2998 colon 116% | KM12 colon 103%

CCCCCCCCCCNCCSS(=O)(=O)O
active: KM12 colon 4.36%
inactive: T-47D breast 88.7% | BT-549 breast 113% | MDA-MB-435 melanoma 62.4% | SW-620 colon 81.8% | MCF7 breast 19.2% | HCT-116 colon 52.9% | HCC-2998 colon 76.4%

COc1cc(/C=C/C(=O)c2c(C)n([O-])c3ccccc3[n+]2=O)cc(OC)c1OC
inactive: T-47D breast 34.9% | BT-549 breast 27.3% | MDA-MB-435 melanoma 46.3% | SW-620 colon 43.7% | MCF7 breast 20.8% | HCT-116 colon 30.6% | HCC-2998 colon 60.5% | KM12 colon 61.2%

CSc1nc(N)c2c(n1)N(C)C=NS2(=O)=O
inactive: T-47D breast 97.2% | BT-549 breast 100% | MDA-MB-435 melanoma 111% | SW-620 colon 102% | MCF7 breast 102% | HCT-116 colon 102% | HCC-2998 colon 107% | KM12 colon 117%

CCCCN=C(N)c1ccc(OCCSCCOc2ccc(C(N)=NCCCC)cc2)cc1
active: BT-549 breast -3.76%
inactive: T-47D breast 26.3% | MDA-MB-435 melanoma 35.5% | SW-620 colon 57.5% | MCF7 breast 29.1% | HCT-116 colon 41.5% | HCC-2998 colon 59% | KM12 colon 27%

N#Cc1c(NC(=O)c2ccco2)[n+]([O-])c2ccccc2[n+]1[O-]
inactive: T-47D breast 90.8% | BT-549 breast 92.9% | MDA-MB-435 melanoma 107% | SW-620 colon 107% | MCF7 breast 71.3% | HCT-116 colon 93.8% | HCC-2998 colon 98.3% | KM12 colon 109%

Cc1cc(=O)[nH]c(/C(=N/Nc2ccccc2)C(=O)c2ccc(Cl)cc2)n1
inactive: T-47D breast 77% | BT-549 breast 97.4% | MDA-MB-435 melanoma 108% | SW-620 colon 94.6% | MCF7 breast 90.1% | HCT-116 colon 86.9% | HCC-2998 colon 109% | KM12 colon 102%

O=C(Nc1ccc(Cl)cc1)Nc1ccccc1CNc1nc(Nc2ccc(OCCN3CCCC3)cc2)ncc1Cl
active: MDA-MB-435 melanoma -28.9% | SW-620 colon -14.9% | MCF7 breast -10.5% | HCT-116 colon -28.7% | HCC-2998 colon -21.1%
inactive: T-47D breast 105% | BT-549 breast 77.6% | KM12 colon 11.3%

COc1cnc2c(c1)C(=O)c1c-2n(CCCNC2=NCCS2)c(=O)c2cc(F)ccc12
active: SW-620 colon -22% | MCF7 breast 3.19% | HCT-116 colon -75.3%
inactive: T-47D breast 19.1% | BT-549 breast 13.4% | MDA-MB-435 melanoma 41.8% | HCC-2998 colon 65.5% | KM12 colon 46.7%

N#CC1c2ccccc2C=CN1C(=O)N(c1ccccc1)c1ccccc1 (configuration not stated)
active: T-47D breast -1.33%
inactive: BT-549 breast 74.1% | MDA-MB-435 melanoma 58.7% | SW-620 colon 21.8% | MCF7 breast 49.9% | HCT-116 colon 26.5% | HCC-2998 colon 96.8% | KM12 colon 102%

CCCCCc1c(C)[nH]c(/C=C2\N=C(c3ccc[nH]3)C=C2Oc2ccccc2)c1C
active: T-47D breast -61.1% [100 µM] | BT-549 breast -97.1% [100 µM] | MDA-MB-435 melanoma -34.4% [100 µM] | SW-620 colon -54% [100 µM] | MCF7 breast -100% [100 µM] | HCT-116 colon -4.84% [100 µM] | HCC-2998 colon -91.6% [100 µM] | KM12 colon -81.7% [100 µM]

C[C@]12CC[C@H](O)CC1=CC[C@@H]1[C@@H]2CC[C@]2(C)C(c3cccnc3)=CC[C@@H]12
inactive: T-47D breast 55.6% | BT-549 breast 59.5% | MDA-MB-435 melanoma 19.8% | SW-620 colon 72.7% | MCF7 breast 61.4% | HCT-116 colon 58.7% | HCC-2998 colon 74.6% | KM12 colon 52.8%

COc1ccc2cc(-c3nc4ccccc4[nH]3)c(=O)oc2c1
inactive: T-47D breast 92.9% | BT-549 breast 101% | MDA-MB-435 melanoma 108% | SW-620 colon 95.5% | MCF7 breast 89.3% | HCT-116 colon 93% | HCC-2998 colon 78.3% | KM12 colon 93.8%

CC12CCC3C(=CCc4cc(O)ccc43)C1CCC2=O (configuration not stated)
inactive: T-47D breast 104% | BT-549 breast 99.5% | MDA-MB-435 melanoma 73% | SW-620 colon 106% | MCF7 breast 120% | HCT-116 colon 102% | HCC-2998 colon 111% | KM12 colon 108%

NS(=O)(=O)c1cc(C2(O)NC(=O)c3ccccc32)ccc1Cl (configuration not stated)
inactive: T-47D breast 109% | BT-549 breast 97.7% | MDA-MB-435 melanoma 101% | SW-620 colon 109% | MCF7 breast 102% | HCT-116 colon 98.9% | HCC-2998 colon 109% | KM12 colon 111%

Cc1cc(-c2ccccc2)cc(C)n1
inactive: T-47D breast 114% | BT-549 breast 113% | MDA-MB-435 melanoma 105% | SW-620 colon 109% | MCF7 breast 93.5% | HCT-116 colon 104% | HCC-2998 colon 107% | KM12 colon 112%

COc1cc(C(=O)c2cc3c(cc2C)OCO3)cc(OC)c1OC
active: MDA-MB-435 melanoma -49%
inactive: T-47D breast 58.2% | BT-549 breast 68.3% | SW-620 colon 25.6% | MCF7 breast 13.6% | HCT-116 colon 15.9% | HCC-2998 colon 10.1% | KM12 colon 16.5%

CCSc1nc(Nc2ccc(S(=O)(=O)Nc3ccon3)cc2)c(C#N)c(-c2cccc(Br)c2)n1
inactive: T-47D breast 81% | BT-549 breast 90.2% | MDA-MB-435 melanoma 102% | SW-620 colon 110% | MCF7 breast 79.2% | HCT-116 colon 85% | HCC-2998 colon 106% | KM12 colon 95.1%

Cc1cc(Br)c(C)cc1Br
inactive: T-47D breast 92.5% | BT-549 breast 99.9% | MDA-MB-435 melanoma 99.8% | SW-620 colon 108% | MCF7 breast 98.2% | HCT-116 colon 99.1% | HCC-2998 colon 115% | KM12 colon 103%

O=c1[nH]c(SCc2ccccc2)nc2nc(Nc3ccc(NC(=S)Nc4ccccc4)cc3)nc(-c3ccc(O)cc3O)c12
inactive: T-47D breast 73.1% | BT-549 breast 91.7% | MDA-MB-435 melanoma 104% | SW-620 colon 96.8% | MCF7 breast 99.2% | HCT-116 colon 102% | HCC-2998 colon 98.6% | KM12 colon 89.4%

O=C(COc1cccc(/C=C2\Cc3ccccc3C2=O)c1)c1ccc(Cl)cc1
inactive: T-47D breast 80% | BT-549 breast 99.4% | MDA-MB-435 melanoma 114% | SW-620 colon 97.2% | MCF7 breast 78% | HCT-116 colon 100% | HCC-2998 colon 102% | KM12 colon 105%

Oc1ccccc1/C=N/N1CCCCCC1
inactive: T-47D breast 102% | BT-549 breast 97.9% | MDA-MB-435 melanoma 99.9% | SW-620 colon 108% | MCF7 breast 83.8% | HCT-116 colon 102% | HCC-2998 colon 95.8% | KM12 colon 103%

Source: PubChem BioAssay (NCI)
